From PubChem BioAssay (EPA / NIEHS)
Results filed as inconclusive are left out. Activity calls are given as the source filed them. Rule for the calls, unless noted: active = hit-call score of the fitted dose curve at least 0.9, where 1 is the maximum; inactive = score below 0.9.

Assays:
[1] = biological target: Estrogen-related receptor gamma (Homo sapiens) (UniProt P62508); experiment: ATG_ERRg_TRANS: Attagene TRANS-FACTORIAL HepG2 Assay for human Estrogen-Related Receptor gamma (ERRg) (AID 2282977; active = hit-call score of the fitted dose curve at least 0.9, where 1 is the maximum;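 note: hits increase reporter signal over DMSO so potencies reflect activators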); conditions: HepG2 Attagene TRANS reporter, ERRg transactivation
In short: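 HepG2 cells transiently transfected with multiplexed GAL4-UAS reporter units driven by chimeric NR-Gal4 proteins; 24 h exposure. Reporter mRNA quantified by RT-PCR, fluorescent labelling, HpaI digestion and capillary electrophoresis; gain of signal vs DMSO.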

[2] = biological target: Oxysterols receptor LXR-alpha (Homo sapiens) (UniProt Q13133); experiment: ATG_LXRa_TRANS: Attagene TRANS-FACTORIAL HepG2 Assay for human Liver X Receptor alpha (LXRa) (AID 2282980; active = hit-call score of the fitted dose curve at least 0.9, where 1 is the maximum); conditions: HepG2 Attagene TRANS reporter, LXRa transactivation
In short: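 HepG2 cells were transiently transfected with multiplexed reporter units driven by chimeric LXRa–GAL4 fusion proteins, then dosed for 24 h. Reporter mRNA was quantified by RT-PCR, fluorescent labelling and capillary electrophoresis; gain of signal fitted against DMSO baseline.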

[3] = biological target: Oxysterols receptor LXR-beta (Homo sapiens) (UniProt P55055); experiment: ATG_LXRb_TRANS: Attagene TRANS-FACTORIAL HepG2 Assay for human Liver X Receptor beta (LXRb) (AID 2282981; active = hit-call score of the fitted dose curve at least 0.9, where 1 is the maximum); conditions: HepG2 Attagene TRANS GAL4-LXRb reporter, mRNA
In short: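 In this TRANS format, exogenous chimeric NR-Gal4 protein activity, not endogenous factors, drives reporter expression in transfected human HepG2 cells. Exposure lasted 24 h; reporter mRNA was read by fluorescent capillary electrophoresis.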

[4] = biological target: Hepatocyte nuclear factor 4-alpha (Homo sapiens) (UniProt P41235); experiment: ATG_HNF4a_TRANS: Attagene TRANS-FACTORIAL HepG2 Assay for human Hepatocyte Nuclear Factor 4 alpha (HNF4a) (AID 2282982; active = hit-call score of the fitted dose curve at least 0.9, where 1 is the maximum); conditions: HepG2 HNF4a transactivation reporter, mRNA readout
In short: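 Cells used were human HepG2, transiently carrying GAL4-UAS reporter units read out against exogenous NR-GAL4 chimeras. Reporter transcript levels after 24 h dosing were quantified by fluorescent RT-PCR and capillary electrophoresis.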

[5] = ATG_M_06_TRANS: Attagene TRANS-FACTORIAL HepG2 Assay for M06 Transcription Factor (Internal Marker) (AID 2282983; active = hit-call score of the fitted dose curve at least 0.9, where 1 is the maximum); conditions: HepG2 Attagene TRANS M06 internal marker reporter
In short: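 HepG2 cells transiently transfected with multiplexed GAL4-UAS reporter transcription units; after 24 h compound exposure, reporter mRNA measured by RT-PCR, FAM-labelled primer extension, HpaI digestion and capillary electrophoresis. Gain-of-signal fitted versus DMSO baseline; background control readout.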

[6] = biological target: Nuclear receptor subfamily 4 group A member 2 (Homo sapiens) (UniProt P43354); experiment: ATG_NURR1_TRANS: Attagene TRANS-FACTORIAL HepG2 Assay for human Nuclear Receptor Related Protein 1 (NURR1) (AID 2282985; active = hit-call score of the fitted dose curve at least 0.9, where 1 is the maximum); conditions: HepG2 Attagene TRANS reporter, mRNA readout
In short: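 After 24 h chemical dosing, total RNA from transiently transfected HepG2 cells was reverse-transcribed and reporter cDNA PCR-amplified, FAM-labelled and analysed by capillary electrophoresis. Activity fitted in positive direction, DMSO as negative control.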

[7] = biological target: Nuclear respiratory factor 1 (Homo sapiens) (UniProt Q16656); experiment: ATG_NRF1_CIS: Attagene CIS-FACTORIAL HepG2 Assay for human Nuclear Respiratory Factor 1 (NRF1) Orphan Gene (AID 2282987); conditions: HepG2 NRF1 cis-element reporter, Attagene multiplex; actives raise or lower the signal
In short: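 HepG2 cells transiently transfected with multiple cis-regulated reporter units, exposed 24 h. Reporter mRNAs measured by RT-PCR, fluorescent labelling, HpaI digestion and capillary electrophoresis; bidirectional fitting against DMSO.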

[8] = ATG_NFI_CIS: Attagene CIS-FACTORIAL HepG2 Assay for human Nuclear Factor I (NFI) (AID 2282989); conditions: HepG2 cis-regulatory reporter, NFI response element transcription; actives raise or lower the signal
In short: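 Transfected HepG2 liver cells, exposed 24 h, supplied total RNA for oligo(dT) reverse transcription and reporter-specific PCR. Labelled, HpaI-cut fragments were sized by capillary electrophoresis; DMSO set the baseline for bidirectional fitting.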

[9] = biological target: Myc proto-oncogene protein (Homo sapiens) (UniProt P01106); experiment: ATG_Myc_CIS: Attagene CIS-FACTORIAL HepG2 Assay for human Myelocytomatosis (Myc) Proto-Oncogene Transcription Factor (AID 2282990); conditions: HepG2, Attagene cis-reporter transcription factor activity; actives raise or lower the signal
In short: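 DMSO-normalised, bidirectionally fitted reporter mRNA signal. HepG2 cells transfected with cis reporter constructs, treated 24 h; transcripts detected by RT-PCR, 6-FAM primer extension and CE.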

[10] = ATG_NF_kB_CIS: Attagene CIS-FACTORIAL HepG2 Assay for human Nuclear Factor Kappa B (NF-kB) (AID 2282991); conditions: HepG2 Attagene cis-factorial NF-kB reporter mRNA; actives raise or lower the signal
In short: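 HepG2 cells transfected with cis-promoter-driven reporter units, so endogenous transcription factor activity is measured. Reporter mRNA quantified 24 h after dosing by RT-PCR and capillary electrophoresis, with bidirectional fitting against DMSO.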

[11] = ATG_NRF2_ARE_CIS: Attagene CIS-FACTORIAL HepG2 Assay for human Nuclear Factor Erythroid 2 Related Factor 2 (NFR2) response to Antioxidant Response Elements (ARE) (AID 2282992); conditions: HepG2 Attagene ARE/NRF2 reporter, transcription factor activity; actives raise or lower the signal;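 for AC50: reporter mRNA level measured by RT-PCR and capillary electrophoresis fluorescence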
In short: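 HepG2 cells transiently transfected with multiplexed cis-element reporter constructs, 24 h after chemical dosing; reporter mRNA quantified by RT-PCR, fluorescent primer extension, HpaI digestion and capillary electrophoresis. Bidirectional fit relative to DMSO.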

[12] = ATG_Oct_MLP_CIS: Attagene CIS-FACTORIAL HepG2 Assay for human Octamer-Binding Transcription Factor (Oct) (AID 2282993); conditions: HepG2 Attagene cis-factorial Oct reporter, mRNA; actives raise or lower the signal
In short: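 Using HepG2 cells bearing transfected cis-reporter constructs, mRNA induction was read after 24 h by fluorescent RT-PCR and capillary electrophoresis, with DMSO defining baseline for gain- or loss-of-signal fits.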

[13] = BSK_3C_TissueFactor: BioMAP Diversity Plus: 3C Assay for Tissue Factor Biomarker Activity (AID 2282997); conditions: BioMAP 3C HUVEC, tissue factor biomarker readout; actives raise or lower the signal
In short: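 Primary human umbilical vein endothelial cells in the 3C system were exposed to test chemical for 24 h, then Tissue Factor measured by ELISA. Activity was fitted bidirectionally against DMSO as negative control and baseline.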

[14] = BSK_3C_uPAR: BioMAP Diversity Plus: 3C Assay for Urokinase-type plasminogen activator receptor (uPAR) Biomarker Activity (AID 2282998); conditions: BioMAP 3C HUVEC, uPAR biomarker ELISA; actives raise or lower the signal
In short: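 In this endothelial cell-based assay, human umbilical vein primary cells were treated with chemicals and harvested at 24 h. uPAR was quantified using ELISA, with gains or losses fitted relative to DMSO controls.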

[15] = biological target: Bile acid receptor (Homo sapiens) (UniProt Q96RI1); experiment: ATG_FXR_TRANS: Attagene TRANS-FACTORIAL HepG2 Assay for Farnesoid X Receptor (FXR) (AID 2282979; active = hit-call score of the fitted dose curve at least 0.9, where 1 is the maximum;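 note: hits raise reporter mRNA above DMSO so AC50 marks FXR activation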); conditions: HepG2 Attagene TRANS FXR-GAL4 reporter transcription
In short: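 HepG2 cells transiently transfected with reporter constructs in which a chimeric FXR-GAL4 protein drives a GAL4-UAS reporter; 24 h compound exposure. Reporter mRNA measured by RT-PCR, FAM labelling, HpaI digestion and capillary electrophoresis; gain-of-signal versus DMSO.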

[16] = biological target: Transcriptional activator Myb (Homo sapiens) (UniProt P10242); experiment: ATG_Myb_CIS: Attagene CIS-FACTORIAL HepG2 Assay for human Myeloblastosis (Myb) Proto-Oncogene Transcription Factor (AID 2282986); conditions: HepG2 Attagene CIS-FACTORIAL Myb reporter transcription; actives raise or lower the signal
In short: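 Transiently transfected HepG2 cells carrying a multiplexed cis-promoter reporter set report endogenous Myb activity after 24 h compound exposure. Reporter mRNA is read by RT-PCR with capillary electrophoresis of fluorescent products, fitted bidirectionally against DMSO.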

[17] = biological target: Glucocorticoid receptor (Homo sapiens) (UniProt P04150); experiment: ATG_GR_TRANS: Attagene TRANS-FACTORIAL HepG2 Assay for human Glucocorticoid Receptor (GR) (AID 2282978; active = hit-call score of the fitted dose curve at least 0.9, where 1 is the maximum;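 note: activators score as hits since higher reporter transcript over DMSO is fitted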); conditions: HepG2 Attagene TRANS GR reporter, mRNA transcription
In short: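 HepG2 cells transiently transfected with GAL4-UAS reporter units and exogenous GR-Gal4 chimera, dosed 24 h. Reporter mRNA by RT-PCR, FAM labeling, HpaI digest and capillary electrophoresis; gain-of-signal fit versus DMSO.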

[18] = ATG_M_32_TRANS: Attagene TRANS-FACTORIAL HepG2 Assay for M32 Transcription Factor (Internal Marker) (AID 2282984; active = hit-call score of the fitted dose curve at least 0.9, where 1 is the maximum); conditions: HepG2 Attagene TRANS M32 internal marker reporter
In short: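 Human hepatoma HepG2, transient MRTU transfection, 24 h treatment. RNA → RT-PCR → fluorescent primer extension → HpaI digest (2 h, 37 C) → CE. Positive-direction fit vs DMSO.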

[19] = biological target: Cellular tumor antigen p53 (Homo sapiens) (UniProt P04637); experiment: ATG_p53_CIS: Attagene CIS-FACTORIAL HepG2 Assay for human p53 Transcription Factor (AID 2282994); conditions: HepG2 p53 cis-element reporter, Attagene mRNA; actives raise or lower the signal
In short: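 HepG2 cells transiently transfected with cis-regulated multiple reporter transcription units, dosed 24 h. Reporter mRNA measured by RT-PCR, 6-FAM primer extension, HpaI digestion and capillary electrophoresis; bidirectional fit relative to DMSO.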

Sequence of Bile acid receptor (Homo sapiens) (Q96RI1 whole entry, looked up, the tested form may be a part): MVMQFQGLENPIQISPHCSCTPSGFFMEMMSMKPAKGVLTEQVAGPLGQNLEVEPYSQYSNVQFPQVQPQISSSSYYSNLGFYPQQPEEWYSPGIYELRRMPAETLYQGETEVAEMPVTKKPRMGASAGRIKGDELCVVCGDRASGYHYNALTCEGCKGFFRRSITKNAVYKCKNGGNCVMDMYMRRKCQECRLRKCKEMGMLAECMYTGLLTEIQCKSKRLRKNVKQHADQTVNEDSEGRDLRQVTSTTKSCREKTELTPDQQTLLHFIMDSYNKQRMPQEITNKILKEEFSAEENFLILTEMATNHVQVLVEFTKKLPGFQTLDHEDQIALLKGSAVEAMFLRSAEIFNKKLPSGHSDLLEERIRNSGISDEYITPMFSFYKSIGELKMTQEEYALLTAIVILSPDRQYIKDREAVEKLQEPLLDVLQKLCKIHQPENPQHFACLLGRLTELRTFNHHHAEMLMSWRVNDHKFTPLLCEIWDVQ
Sequence of Estrogen-related receptor gamma (Homo sapiens) (P62508 whole entry, looked up, the tested form may be a part): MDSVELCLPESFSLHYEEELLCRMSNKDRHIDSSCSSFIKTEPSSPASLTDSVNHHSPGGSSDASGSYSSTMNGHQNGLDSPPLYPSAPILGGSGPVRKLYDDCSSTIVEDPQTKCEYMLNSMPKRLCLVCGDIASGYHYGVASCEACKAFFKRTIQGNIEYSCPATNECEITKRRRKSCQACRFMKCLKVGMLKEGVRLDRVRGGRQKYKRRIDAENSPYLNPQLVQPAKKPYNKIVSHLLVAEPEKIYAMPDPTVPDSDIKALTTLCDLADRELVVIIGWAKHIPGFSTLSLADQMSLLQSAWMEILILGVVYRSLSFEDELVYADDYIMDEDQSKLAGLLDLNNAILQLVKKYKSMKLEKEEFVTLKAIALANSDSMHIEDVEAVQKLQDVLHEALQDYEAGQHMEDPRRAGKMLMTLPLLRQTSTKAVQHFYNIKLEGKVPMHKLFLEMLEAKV
Sequence of Oxysterols receptor LXR-alpha (Homo sapiens) (Q13133 whole entry, looked up, the tested form may be a part): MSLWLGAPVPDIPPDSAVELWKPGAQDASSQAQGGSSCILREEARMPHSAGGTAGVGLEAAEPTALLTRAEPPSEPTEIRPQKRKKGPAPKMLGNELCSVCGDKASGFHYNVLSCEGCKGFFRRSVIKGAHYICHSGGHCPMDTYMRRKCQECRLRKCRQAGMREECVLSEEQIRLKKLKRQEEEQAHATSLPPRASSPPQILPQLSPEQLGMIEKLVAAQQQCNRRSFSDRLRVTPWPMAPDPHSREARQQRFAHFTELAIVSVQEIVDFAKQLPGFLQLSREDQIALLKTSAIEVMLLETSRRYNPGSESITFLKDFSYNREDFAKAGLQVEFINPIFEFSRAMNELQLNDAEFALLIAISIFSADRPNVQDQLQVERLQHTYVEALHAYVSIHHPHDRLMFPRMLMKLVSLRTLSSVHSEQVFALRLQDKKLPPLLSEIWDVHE
Sequence of Glucocorticoid receptor (Homo sapiens) (P04150 whole entry, looked up, the tested form may be a part): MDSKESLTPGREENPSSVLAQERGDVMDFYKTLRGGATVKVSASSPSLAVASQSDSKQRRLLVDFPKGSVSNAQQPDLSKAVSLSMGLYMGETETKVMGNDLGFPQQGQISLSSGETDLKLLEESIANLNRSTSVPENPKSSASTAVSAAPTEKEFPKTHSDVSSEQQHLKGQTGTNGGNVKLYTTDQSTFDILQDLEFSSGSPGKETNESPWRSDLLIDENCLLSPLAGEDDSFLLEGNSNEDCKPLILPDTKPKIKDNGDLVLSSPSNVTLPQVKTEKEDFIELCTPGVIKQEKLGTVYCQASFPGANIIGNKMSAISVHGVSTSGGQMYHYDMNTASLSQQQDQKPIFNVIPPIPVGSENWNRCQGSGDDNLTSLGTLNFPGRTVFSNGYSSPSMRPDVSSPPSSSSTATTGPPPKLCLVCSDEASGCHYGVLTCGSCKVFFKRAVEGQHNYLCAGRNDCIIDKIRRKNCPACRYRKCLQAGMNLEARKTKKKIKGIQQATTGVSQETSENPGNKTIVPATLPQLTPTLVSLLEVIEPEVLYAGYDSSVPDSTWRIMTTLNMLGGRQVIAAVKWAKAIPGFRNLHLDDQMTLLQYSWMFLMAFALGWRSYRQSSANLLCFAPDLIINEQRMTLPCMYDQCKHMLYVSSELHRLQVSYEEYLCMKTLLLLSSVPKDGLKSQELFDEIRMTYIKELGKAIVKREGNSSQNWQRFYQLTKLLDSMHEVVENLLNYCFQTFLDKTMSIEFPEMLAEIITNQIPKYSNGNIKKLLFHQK
Sequence of Hepatocyte nuclear factor 4-alpha (Homo sapiens) (P41235 whole entry, looked up, the tested form may be a part): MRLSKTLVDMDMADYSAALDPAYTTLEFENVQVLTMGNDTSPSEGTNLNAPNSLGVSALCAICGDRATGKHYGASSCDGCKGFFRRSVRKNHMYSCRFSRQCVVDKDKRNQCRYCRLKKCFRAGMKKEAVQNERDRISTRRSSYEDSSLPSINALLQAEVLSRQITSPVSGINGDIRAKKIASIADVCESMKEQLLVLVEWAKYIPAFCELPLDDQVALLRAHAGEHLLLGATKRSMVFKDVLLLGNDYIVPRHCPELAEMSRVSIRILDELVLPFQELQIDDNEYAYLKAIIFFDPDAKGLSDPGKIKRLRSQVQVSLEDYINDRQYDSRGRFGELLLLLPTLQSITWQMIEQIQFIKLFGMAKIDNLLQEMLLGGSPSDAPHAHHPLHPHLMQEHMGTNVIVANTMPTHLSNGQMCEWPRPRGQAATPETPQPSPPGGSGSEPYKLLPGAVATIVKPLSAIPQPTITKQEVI
Sequence of Transcriptional activator Myb (Homo sapiens) (P10242 whole entry, looked up): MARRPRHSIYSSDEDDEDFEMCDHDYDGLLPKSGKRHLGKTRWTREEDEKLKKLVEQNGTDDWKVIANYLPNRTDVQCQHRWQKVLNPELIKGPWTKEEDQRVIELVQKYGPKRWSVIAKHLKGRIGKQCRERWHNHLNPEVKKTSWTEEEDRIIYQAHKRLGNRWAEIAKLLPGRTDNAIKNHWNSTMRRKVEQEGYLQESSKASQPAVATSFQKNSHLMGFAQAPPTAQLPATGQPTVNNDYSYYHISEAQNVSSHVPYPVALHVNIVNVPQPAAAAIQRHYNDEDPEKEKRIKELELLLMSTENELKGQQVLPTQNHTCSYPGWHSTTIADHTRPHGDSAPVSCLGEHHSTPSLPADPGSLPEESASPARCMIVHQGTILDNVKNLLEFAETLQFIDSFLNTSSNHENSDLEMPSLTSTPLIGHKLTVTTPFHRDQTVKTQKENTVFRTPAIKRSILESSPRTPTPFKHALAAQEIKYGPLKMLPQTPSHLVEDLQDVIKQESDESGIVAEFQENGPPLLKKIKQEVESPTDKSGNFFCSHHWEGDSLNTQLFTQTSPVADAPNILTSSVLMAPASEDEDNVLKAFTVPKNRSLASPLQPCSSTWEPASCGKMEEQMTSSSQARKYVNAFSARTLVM
Sequence of Oxysterols receptor LXR-beta (Homo sapiens) (P55055 whole entry, looked up, the tested form may be a part): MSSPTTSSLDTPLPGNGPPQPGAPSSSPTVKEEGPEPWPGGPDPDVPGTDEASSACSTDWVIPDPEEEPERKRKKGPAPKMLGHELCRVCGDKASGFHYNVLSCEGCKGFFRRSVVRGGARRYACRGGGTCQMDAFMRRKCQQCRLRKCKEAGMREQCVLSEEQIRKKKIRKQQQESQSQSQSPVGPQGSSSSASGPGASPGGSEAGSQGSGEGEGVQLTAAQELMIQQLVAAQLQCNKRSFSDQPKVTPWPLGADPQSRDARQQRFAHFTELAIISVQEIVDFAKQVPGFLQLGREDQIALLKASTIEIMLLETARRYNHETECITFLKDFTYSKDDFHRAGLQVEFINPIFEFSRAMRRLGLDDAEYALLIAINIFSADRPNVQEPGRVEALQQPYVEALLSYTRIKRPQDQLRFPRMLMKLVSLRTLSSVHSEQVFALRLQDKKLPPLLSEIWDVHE
Sequence of Nuclear respiratory factor 1 (Homo sapiens) (Q16656 whole entry, looked up): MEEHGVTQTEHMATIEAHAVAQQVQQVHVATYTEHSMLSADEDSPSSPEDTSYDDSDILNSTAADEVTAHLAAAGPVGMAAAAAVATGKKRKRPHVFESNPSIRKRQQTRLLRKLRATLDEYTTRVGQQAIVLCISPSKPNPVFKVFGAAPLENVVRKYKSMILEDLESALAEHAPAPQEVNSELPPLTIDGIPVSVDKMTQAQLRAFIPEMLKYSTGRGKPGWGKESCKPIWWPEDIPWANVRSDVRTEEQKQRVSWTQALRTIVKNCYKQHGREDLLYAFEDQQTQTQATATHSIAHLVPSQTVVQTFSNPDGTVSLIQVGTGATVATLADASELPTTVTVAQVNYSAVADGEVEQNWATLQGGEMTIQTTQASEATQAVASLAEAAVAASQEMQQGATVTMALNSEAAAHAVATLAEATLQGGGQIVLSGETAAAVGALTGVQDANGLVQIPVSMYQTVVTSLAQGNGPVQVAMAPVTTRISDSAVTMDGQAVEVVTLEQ
Sequence of Myc proto-oncogene protein (Homo sapiens) (P01106 whole entry, looked up): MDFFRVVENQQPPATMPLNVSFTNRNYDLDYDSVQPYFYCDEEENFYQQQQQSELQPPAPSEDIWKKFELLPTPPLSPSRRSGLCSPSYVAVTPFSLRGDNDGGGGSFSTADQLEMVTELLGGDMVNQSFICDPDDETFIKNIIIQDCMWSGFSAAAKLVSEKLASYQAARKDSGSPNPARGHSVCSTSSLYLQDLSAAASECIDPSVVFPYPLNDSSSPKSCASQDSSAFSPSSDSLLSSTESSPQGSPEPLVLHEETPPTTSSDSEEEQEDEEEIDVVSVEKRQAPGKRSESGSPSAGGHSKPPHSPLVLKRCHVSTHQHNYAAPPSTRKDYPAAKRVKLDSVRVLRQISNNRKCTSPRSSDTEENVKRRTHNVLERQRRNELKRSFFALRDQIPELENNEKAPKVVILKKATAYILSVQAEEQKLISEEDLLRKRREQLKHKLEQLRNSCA

## CC1(C(=O)Nc2ccc(O)c(Cl)c2Cl)CCCCC1
[1]
  outcome: inactive
[2]
  AC50: 50 µM (active)
[3]
  outcome: inactive
[4]
  outcome: inactive
[5]
  outcome: inactive
[6]
  outcome: inactive
[7]
  outcome: inactive
[8]
  outcome: inactive
[9]
  outcome: inactive
[10]
  outcome: inactive
[11]
  AC50: 8.84 µM (active)
[12]
  AC50: 22.2 µM (active)
[13]
  outcome: inactive
[14]
  outcome: inactive

## COc1cccc(C(=O)NN(C(=O)c2cc(C)cc(C)c2)C(C)(C)C)c1C
[1]
  outcome: inactive
[15]
  outcome: inactive
[5]
  outcome: inactive
[16]
  outcome: inactive
[7]
  outcome: inactive
[8]
  outcome: inactive
[9]
  outcome: inactive
[10]
  outcome: inactive
[11]
  outcome: inactive
[12]
  outcome: inactive
[13]
  outcome: inactive
[14]
  outcome: inactive

## CC(C)=CC1C(C(=O)OCN2C(=O)C3=C(CCCC3)C2=O)C1(C)C (stereo unspecified)
[1]
  outcome: inactive
[17]
  outcome: inactive
[3]
  outcome: inactive
[18]
  outcome: inactive
[6]
  outcome: inactive
[16]
  AC50: 50 µM (active)
[7]
  outcome: inactive
[8]
  outcome: inactive
[9]
  outcome: inactive
[11]
  AC50: 16.2 µM (active)
[12]
  AC50: 35.4 µM (active)
[19]
  outcome: inactive
[13]
  AC50: 12.7 µM (active)
[14]
  AC50: 15.5 µM (active)

## Cc1ccn2nc(S(=O)(=O)Nc3c(F)cccc3F)nc2n1
[1]
  outcome: inactive
[15]
  outcome: inactive
[3]
  outcome: inactive
[5]
  outcome: inactive
[18]
  outcome: inactive
[7]
  outcome: inactive
[8]
  outcome: inactive
[9]
  outcome: inactive
[11]
  outcome: inactive
[12]
  outcome: inactive
[13]
  outcome: inactive
[14]
  outcome: inactive

## COP(=O)(OC)OC(Br)C(Cl)(Cl)Br (stereo unspecified)
[17]
  outcome: inactive
[15]
  outcome: inactive
[3]
  outcome: inactive
[4]
  outcome: inactive
[16]
  outcome: inactive
[7]
  outcome: inactive
[8]
  outcome: inactive
[9]
  outcome: inactive
[11]
  outcome: inactive
[12]
  outcome: inactive
[13]
  AC50: 16.3 µM (active)
[14]
  AC50: 31.7 µM (active)

## CCc1cccc(C)c1N(C(=O)CCl)C(C)COC (stereo unspecified)
[1]
  outcome: inactive
[5]
  outcome: inactive
[18]
  outcome: inactive
[16]
  outcome: inactive
[7]
  outcome: inactive
[8]
  outcome: inactive
[9]
  outcome: inactive
[10]
  outcome: inactive
[11]
  AC50: 5.18 µM (active)
[12]
  AC50: 14.2 µM (active)
[13]
  outcome: inactive
[14]
  outcome: inactive

## C=C(C)[C@H]1Cc2c(ccc3c2O[C@@H]2COc4cc(OC)c(OC)cc4[C@@H]2C3=O)O1
[1]
  outcome: inactive
[2]
  outcome: inactive
[3]
  outcome: inactive
[4]
  outcome: inactive
[5]
  outcome: inactive
[7]
  outcome: inactive
[8]
  outcome: inactive
[9]
  outcome: inactive
[10]
  AC50: 0.063 µM (active)
[11]
  AC50: 0.00527 µM (active)
[12]
  AC50: 0.0306 µM (active)
[13]
  AC50: 8.69 µM (active)
[14]
  AC50: 7.25 µM (active)

## Nc1c(Cl)cc([N+](=O)[O-])cc1Cl
[1]
  outcome: inactive
[15]
  outcome: inactive
[3]
  outcome: inactive
[4]
  outcome: inactive
[5]
  outcome: inactive
[18]
  outcome: inactive
[7]
  outcome: inactive
[8]
  AC50: 50 µM (active)
[9]
  outcome: inactive
[10]
  AC50: 59.5 µM (active)
[11]
  AC50: 41.1 µM (active)
[12]
  AC50: 50 µM (active)
[13]
  outcome: inactive
[14]
  outcome: inactive

## CNC(=O)ON=C(C)SC
[17]
  outcome: inactive
[2]
  outcome: inactive
[3]
  outcome: inactive
[4]
  outcome: inactive
[18]
  outcome: inactive
[7]
  outcome: inactive
[8]
  outcome: inactive
[9]
  outcome: inactive
[10]
  outcome: inactive
[11]
  outcome: inactive
[12]
  outcome: inactive
[19]
  outcome: inactive
[13]
  outcome: inactive
[14]
  outcome: inactive

## CCCCOC(=O)[C@@H](C)Oc1ccc(Oc2ccc(C#N)cc2F)cc1
[1]
  outcome: inactive
[17]
  outcome: inactive
[2]
  outcome: inactive
[3]
  outcome: inactive
[18]
  outcome: inactive
[16]
  outcome: inactive
[7]
  outcome: inactive
[8]
  outcome: inactive
[9]
  outcome: inactive
[10]
  outcome: inactive
[11]
  outcome: inactive
[12]
  outcome: inactive
[13]
  outcome: inactive
[14]
  outcome: inactive
